# Screening data from PubChem.
# TEAD-YAP block – TEAD-YAP interaction inhibition | 640,000 tested, 1.4% active | HEK-TIYL cells, TEAD-Gal4/YAP UAS-luciferase luminescence | inhibition, % at 9.12 µM | AID 1259422; in the data active means inhibition above about 32%;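 further: 0% = median of test compound wells and 100% = reference inhibitor wells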
# MITF primary – inhibitors of human MITF. O75030. 650,000 tested, 0.91% active. inhibition, % at 2.6 µM. AlphaScreen MITF homodimerization, bead proximity signal; in the data active means inhibition above about 50%;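 further: 0% = vehicle wells with protein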
# FBW7 act – activators of human E3 ligase FBW7; normalized activity (activation), % at 26.1 µM; AID 1259310; AlphaScreen FBW7–phospho-cyclin E peptide binding, activator screen; Q969H0; 650,000 tested, 0.13% active; in the data active means normalized activity above about 1.9%;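 further: purified mutant Fbw7 with reduced substrate affinity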
# GPR151 activ – activators of human GPR151. activation, % at 11.2 µM. PathHunter beta-arrestin GPR151 cells, luminescence. AID 1508602. 650,000 tested, 1% active. Q8TDV0; in the data active means activation above about 4.9%;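 further: 0% = median of compound wells and 100% = cells with positive control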
# Target sequence (Q8TDV0 whole entry, looked up): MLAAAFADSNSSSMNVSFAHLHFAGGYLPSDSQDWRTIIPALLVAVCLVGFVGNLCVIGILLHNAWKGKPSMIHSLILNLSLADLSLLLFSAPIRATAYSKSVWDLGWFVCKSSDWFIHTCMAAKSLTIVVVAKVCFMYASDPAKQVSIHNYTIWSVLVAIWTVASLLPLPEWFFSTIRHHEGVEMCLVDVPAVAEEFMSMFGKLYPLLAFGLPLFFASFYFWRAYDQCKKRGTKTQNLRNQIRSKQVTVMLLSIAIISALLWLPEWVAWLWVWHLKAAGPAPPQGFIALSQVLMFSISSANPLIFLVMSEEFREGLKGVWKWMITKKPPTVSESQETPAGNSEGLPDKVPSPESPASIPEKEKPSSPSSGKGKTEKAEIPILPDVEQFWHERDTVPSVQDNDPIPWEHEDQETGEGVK
# Active calls of the source: *. This is a sample that favours compounds with a hit; in the whole collection about 3.5% have one here.
SMILES,TEAD-YAP block,MITF primary,FBW7 act,GPR151 activ
c1ccc(-c2cc(N3CCC4(CC3)OCCO4)nc(-c3ccccn3)n2)cc1,43*,1,0,1
O=C(O)c1cccc(Nc2nc(-c3ccc(O)c(O)c3)cs2)c1,15,80*,0,0
O=C(NNC(=O)c1cc(=O)[nH]c(=O)[nH]1)c1ccc(NS(=O)(=O)c2cccs2)cc1,-1,6,0,-1
CCOCCOC(=O)c1[nH]c2c(c1C)C(=O)CC(c1ccco1)C2 (stereo not drawn),51*,-6,0,0
CCOc1ccc2nc(SCC(=O)Nc3cc(OC)cc(OC)c3)c(C#N)cc2c1,0,-7,0,0
CC(C)S(=O)(=O)/C(Cl)=C(\Cl)C(=O)Nc1ccccc1Cl,95*,24,0,-3
COc1ccc(C2=Nc3ccccc3N=C(c3cc(OC)ccc3O)C2)cc1,-27,17,0,-1
O=C(N/N=C/c1ccccc1)c1n[nH]c2c1CCCC2,69*,8,0,0
Cn1c(-c2ccccc2)cn2cc(-c3ccc(F)cc3)nc12,97*,6,0,-5
O=C(NCc1ccc2c(c1)OCO2)c1ccc(C#CC2(O)CCCCC2)cc1,-11,-3,0,0
COc1cccc(-n2c(=O)c3c(n4c(SCC(N)=O)nnc24)-c2ccccc2CC32CCCCC2)c1,0,-14,0,-1
Cc1ccccc1NC(=O)C1CCCN1C(=O)Nc1ccccc1 (stereo not drawn),10,15,0,-1
NC(C(=O)Nc1ccc(-c2ccnc3[nH]ccc23)cc1)c1ccc(Cl)cc1 (stereo not drawn),8,11,0,0
CCc1ccc(NC(=S)N(Cc2ccccc2)Cc2cccs2)cc1,54*,-6,0,-1
C=CCc1cc(OC)ccc1OCCN1CCCCC1,-2,33,0,0
CC(C)N(C(=O)NC(=O)NC1CCCCC1)S(C)(=O)=O,-18,-10,0,0
O=C(N/N=C/c1ccc(O)cc1O)c1cccs1,-25,83*,0,-4
O=C(NC1CCCCCC1)c1cccc(I)c1,-46,3,0,0
O=C(Nc1cccnc1)c1ncoc1-c1cccs1,8,5,0,2
COCC(=O)N(CC1CCCO1)c1nnc(C)s1 (stereo not drawn),34*,5,0,-4
CCC1=Nc2cc(C(=O)NCC(OC)OC)ccc2Sc2ccc(C)cc21,60*,-4,0,0
CC(=O)c1ccc(OCCOc2ccc(Br)cc2)cc1,2,12,0,0
O=C1CC(C(=O)N2CCC(Oc3ccc(C(=O)NCCc4ccccc4)cc3)CC2)CN1 (stereo not drawn),80*,10,0,0
COc1ccccc1/C=C/CN1CCNC(=O)C1CC(=O)NC1CCC1 (stereo not drawn),7,-6,0,0
Cc1cc(S(=O)(=O)NCc2ccncc2)c(C)cc1Br,32,13,1,0
SMILES,TEAD-YAP block,MITF primary,FBW7 act,GPR151 activ
O=C(O)c1cccc(-c2cnc(NCCCc3ccccc3)c3nccn23)c1,-3,-25,0,-1
O=c1c(-c2ccc(Cl)cc2)c(N2CCN(c3ccccc3)CC2)c1=O,60*,1,0,3
COc1ccc(F)c(CN2CCC(n3nccc3NC(=O)C3CCCC3)CC2)c1,2,-3,0,0
O=C(Nc1nc2ccccc2s1)c1ccccc1F,87*,2,1,-11
CN1CCN(C(=O)c2ccc(-c3nc(C(=O)Nc4ccc(Oc5ccccc5)cc4)cs3)cc2)CC1,44*,14,1,3
CCc1ccc(C(Nc2ccccn2)c2ccc3ccc(C)nc3c2O)cc1 (stereo not drawn),23,22,0,3
COc1ccc(NC(=O)Oc2ccc(C)c(C)c2)cc1Cl,-1,-1,0,2
Cn1nc(CC(=O)Nc2cccc(O)c2)c2ccccc2c1=O,5,-7,0,1
O=C1C2C3C=CC(CC3)C2C(=O)N1/N=C/c1ccc([N+](=O)[O-])o1 (stereo not drawn),-1,0,0,-1
CC(C)(C)NC(=O)c1ccccc1NC(=O)CCc1ccccc1,-7,1,0,3
CN1/C(=C/C=C/c2cc(-c3ccc(Cl)cc3)cc(-c3ccc(Cl)cc3)[n+]2C)C(C)(C)c2ccccc21,94*,59*,-1,3
O=C(NCCCN1CCc2ccccc2C1)Nc1ccc(Br)cc1,-15,-10,3.1*,0
Cc1nn(C)c(C)c1NS(=O)(=O)c1ccc(C(C)(C)C)cc1,55*,-10,0,0
COc1ccc(C2C=C(c3ccc(F)cc3)Nc3ncnn32)cc1OC (stereo not drawn),12,14,1,0
O=c1[nH]c(O)c(C=NCc2ccc(Cl)cc2)c(=O)[nH]1,-2,22,0,-2
COc1ccccc1N1CCN(c2ncc(C(=O)N3CCN(c4ccccn4)CC3)c3ccccc23)CC1,1,13,1,-1
O=C(Nc1ccc(-c2ncnc3[nH]ccc23)cc1)C1COc2ccccc2O1 (stereo not drawn),52*,23,1,-1
Cc1ccc(S(=O)(=O)Nc2nc3ccccc3nc2Nc2cccc(N(C)C)c2)cc1,35*,12,0,0
CN(C)c1ccc(NC2=C([N+](=O)[O-])C(=O)c3ccccc32)cc1,2,86*,-1,-2
CCOC(=O)c1c(Cl)ccc2cnc(Nc3ccc(-n4cnc(N5CCOCC5)n4)cc3)nc12,59*,-1,0,0
c1cn(Cc2ccc(Nc3nccc(-c4cncc(N5CCOCC5)c4)n3)cc2)cn1,68*,3,0,0
COc1ccc(-n2nc(C(=O)NCC(=O)NCCN(C)CCc3ccccn3)c3ccccc3c2=O)cc1Cl,33*,-5,0,1
CN1CCN(c2ccc(CNS(=O)(=O)Cc3cccc(C(F)(F)F)c3)cc2)CC1,38*,4,0,0
COc1ccc(-c2nnc(SCCN3CCCC3)n2C)cc1,1,-11,0,1
Cc1cccc(-n2ncc3c(NC4CCCCCC4)ncnc32)c1,47*,4,0,1
SMILES,TEAD-YAP block,MITF primary,FBW7 act,GPR151 activ
COc1ccc(/C(N)=N/OC(=O)COc2ccc(Br)cc2)cc1OC,-4,-5,0,1
Cc1nc(SCc2ccccc2)n[nH]1,3,-3,0,1
COc1ccc(C2=Nn3c(nnc3-c3cccc(F)c3)SC2)cc1,64*,8,1,-1
COc1cc(Nc2nc(-c3ccc(C(N)=O)cc3)nc3c2ncn3C(C)C)cc(OC)c1OC,41*,16,0,1
CC1CN(C(=O)CCC(=O)NC2CCCC2)c2cc(Cl)ccc2O1 (stereo not drawn),-4,-3,0,0
c1ccc(Nc2nc3nonc3nc2N2CCCCCC2)cc1,37*,-8,0,2
Cc1ccc([N+](=O)[O-])cc1S(=O)(=O)NCCc1c(C)[nH]c2ccc(F)cc12,-8,0,0,-1
Cc1ccc(S(=O)(=O)N2CCN(c3nnnn3-c3ccccc3)CC2)cc1Cl,-2,-9,2.2*,1
